From ChEMBL document CHEMBL3988442, “University of Dundee, Small-Polar-MMV Screening Library” (2021)
Out of some 48,000 compounds screened, about 13,000 (27%) showed an effect of 50% or more. This is one part of the list.

test system: Wolbachia pipientis; experiment: Anti-Wolbachia Cell-Based Screen; assay type: functional; design: scale not given: in the data most compounds retested in dose-response had high values; details: 5 µM

Row | SMILES | Percent Effect [%]
1 | Cc1cc(C#N)ccc1S(=O)(=O)N1CCN(C)Cc2ccccc21 | 3.182
2 | Cn1c(CC2CCS(=O)(=O)C2)nnc1SCCOc1ccccc1F (stereo not given) | 1.517
3 | CCn1cc(SCC(=O)N2CCCC(O)(CO)C2)c2ccccc21 (stereo not given) | -16.21
4 | CC(C)c1ccc(C2(C(=O)NCCS(N)(=O)=O)CCC2)cc1 | -17.74
5 | CC(C)NC(=O)N1CCC2(CC1)CC[C@@]1(C(=O)N(C)C)CN(C)C[C@@H]21 | -18.22
6 | FC(F)(F)c1cccc(CN2CCOC[C@H](Oc3cccnc3)C2)c1 | -1.353
7 | O=C(NCCN1CCCCC1)c1cccc(Cl)c1Cl | -2.651
8 | O=S(=O)(NC(CO)Cc1c[nH]c2ccccc12)c1cncc(F)c1 (stereo not given) | 0.282
9 | Cn1ccc(CN2CCCC23CCN(Cc2ccccc2F)CC3)n1.O=C(O)C(F)(F)F.O=C(O)C(F)(F)F | 125.7
10 | O=C(C(CNCc1ccsc1)c1ccccc1)N1CCOCC1 (stereo not given) | 2.12
11 | CN1CC[C@]2(CN(Cc3cccs3)C[C@H]2c2ccccc2)C1=O | -2.755
12 | Cc1c(C(=O)N2CCCC2c2cnn(C)c2)cnn1-c1ccccc1 (stereo not given) | 112.8
13 | CC[C@@H](C)[C@@H](N)C(=O)Nc1cccc(-c2cnc(N(C)C)nc2)c1 | 111.5
14 | Cc1cc(NCC2CC(=O)Nc3ccccc32)nc(C)n1 (stereo not given) | 2.28
15 | COc1ccc2cc(CN(C)CCN3CCCCC3=O)c(=O)[nH]c2c1 | 1.998
16 | Cc1csc(C(Cc2ccsc2)NC(=O)C2CCN(S(C)(=O)=O)CC2)n1 (stereo not given) | 94.26
17 | COc1ncccc1-c1cc(C(=O)NC2CC2)ccn1 | 1.183
18 | CC(C)NC1CCc2c(ccc(=O)n2CC2CC2)C1.O=C(O)C(F)(F)F (stereo not given) | -1.359
19 | CN(C)C(=O)c1c[nH]nc1C1CCN(S(=O)(=O)c2ccc(Cl)cc2)CC1 | 131.9
20 | Cc1csc2ncc(-c3ccnc(NC4CCOCC4)n3)c(=O)n12 | 88.01
21 | Cc1cc(CNC(=O)CCN2CCN(c3ccccn3)CC2)c(C)o1 | -14.14
22 | COc1cc(C(C)=O)ccc1OCC(=O)N(Cc1ccsc1)C1CC1 | -7.993
23 | O=C(O)C(F)(F)F.O=C(c1cnccn1)N1CCN2C[C@H](OCc3ccccc3)C[C@H]2C1 | 0.9926
24 | CCc1cc(C(=O)N2CCCC(c3[nH]ncc3S(C)(=O)=O)C2)no1 (stereo not given) | 122.4

Row | SMILES | Percent Effect [%]
25 | CCOC(C)c1noc(CN(C)C(=O)c2cc3ccccn3c2)n1 (stereo not given) | 5.368
26 | Cc1cc2nc(-c3cn(C4CCNCC4)nn3)[nH]c2cc1C | -3.563
27 | Cc1nc(C)c(C)c(N2CCC(NCCOc3ccccc3)CC2)n1 | 8.772
28 | CC(=O)c1cccc(NC(=O)CN2CCCC(C3OCCO3)C2)c1 (stereo not given) | 1.142
29 | Cc1ccc(NCc2ccco2)cc1N1CCOC1=O | -6.269
30 | CC(SCCC(=O)NC(N)=O)c1ccccc1F (stereo not given) | -10.14
31 | CC(C)(C)S(=O)(=O)CCNC(=O)c1cnc(-c2ccccc2)nc1 | -10.41
32 | c1c[nH]c(-c2cn(CCSc3cnn[nH]3)nn2)n1 | -6.5
33 | CCCN1CCC(c2nc3ccc(-c4cccc(OC)c4)cn3n2)CC1.O=C(O)C(F)(F)F | 95.04
34 | COc1cnc(N2CCCN(c3ccc(F)cc3)CC2)nc1 | 8.48
35 | COCC1(C(=O)N2CCC(c3nccn3CC3CC3)CC2)CCC1 | 2.579
36 | CC(C)c1nnc(NC(=O)N2CCN(C)CC2c2ccccc2)s1 (stereo not given) | 2.354
37 | CCC(CC)c1cc(C(=O)N2CCN(CC(N)=O)CC2)on1 | 14.59
38 | CS(=O)(=O)N1CCC2(CC1)CC(NCc1ccccn1)c1ccccc12 (stereo not given) | 90.85
39 | NC(=O)CCN(C(=O)c1cccc2c1OCO2)c1ccccc1 | 16.64
40 | CC(C)c1cc(CN2CCC(N)CC2)no1 | 118.3
41 | CN1CCN(C(=O)Cc2cccc(F)c2)Cc2cccnc21.O=C(O)C(F)(F)F | -17.2
42 | CN(C)C1COC2(CCN(S(=O)(=O)c3ccc(F)cc3)CC2)C1.O=C(O)C(F)(F)F (stereo not given) | -7.314
43 | Cn1cccc1C(=O)NCc1cnc2n1CCN(c1ccccn1)C2 | -1.189
44 | O=C(C1CCCN(Cc2ccccc2)C1)N1CCc2sccc2C1 (stereo not given) | 14.78
45 | Cc1ccc(C(=O)N2CCC3(CC2)CN(CCN(C)C)C(=O)O3)c(F)c1 | 62.77
46 | CNS(=O)(=O)c1cccc(C(C)NCc2ccc(F)c(F)c2)c1 (stereo not given) | 18.96
47 | NC(=O)c1cnc(NC2CCN(c3ccccn3)CC2)c(Cl)c1 | -2.297
48 | CN(CC(N)=O)CC(=O)N(C1=CCCCC1)C1CC1 | -2.779

Row | SMILES | Percent Effect [%]
49 | O=C(Cc1ccccc1C(F)(F)F)N1CCC2(CC1)[C@H](O)C[C@@H]2O | 113.5
50 | COc1cc(C(=O)O)cc(I)c1OCC(=O)NCCc1ccccc1 | 109.3
51 | CC(C)c1noc(CS(=O)(=O)CC(=O)NCCOc2ccccc2)n1 | 13.06
52 | Cc1cc(F)c2c(c1)CCCN2Cc1cc(=O)n(C)c(=O)n1C | 117.6
53 | O=S1(=O)COCCN1CCCOc1ccc(F)cc1 | 1.2
54 | CCS(=O)(=O)N1CCN(c2cc(-n3cnc(C)c3C)nc(C)n2)CC1 | 9.656
55 | CNS(=O)(=O)c1ccc(CCC(=O)NCc2cccc(OC)c2)cc1 | 110.9
56 | Cc1cccc(CN2CC3(CCN(Cc4ccco4)CC3)OCC2=O)n1.O=C(O)C(F)(F)F.O=C(O)C(F)(F)F | 121.1
57 | COc1ccnc(N2CCC(=O)N(CC3CC3)C(C(C)C)C2)n1 (stereo not given) | -66.14
58 | COCCNC(=O)Cn1c(-c2ccc(Cl)cc2)nc(C)c(CCO)c1=O | 140
59 | CS(=O)(=O)c1ccc(NC(=O)CSc2ccc3c(c2)CCC3)cn1 | 7.446
60 | COCCC1(CO)CCCN(C(=O)c2ccc(C(C)C)[nH]c2=O)C1 (stereo not given) | 9.971
61 | COCC(=O)NCc1nn(CCN2CCCC2)c(=O)c2ccccc12 | 112.1
62 | O=C(CSc1ccc2c(c1)OCCO2)NS(=O)(=O)C1CCCCC1 | -3.835
63 | CCc1c(NCc2cccnc2)cnn1CC(C)C | -15.31
64 | Cn1c(CN2CCC(O)CC2)nnc1C1CCCN(C(=O)C2CNC2)C1 (stereo not given) | 15.55
65 | CC1(C(=O)N2CCOCC2)CN(Cc2ncc[nH]2)CCO1 (stereo not given) | 90.74
66 | O=S(=O)(c1ccccc1)N1CCOC(Cn2ccnc2)C1 (stereo not given) | 143.1
67 | CS(=O)(=O)N1CC[C@]2(C[C@@H](OCC3CCC3)CO2)C1 | 0.0763
68 | COc1cc(C)ccc1C(=O)N1C[C@@H](CN(C)CCO)[C@@H](CO)C1 | -2.888
69 | N#Cc1cccc(CN2CCCC2Cn2cncn2)c1 (stereo not given) | -16.52
70 | CSCCC(Nc1nc(C)cc(C)n1)C(=O)NC1CC1 (stereo not given) | 102.4
71 | COc1c(CNCc2ccc(CN(C)C)cc2)c(C(C)C)nn1C | -2.323
72 | CCC(C)C(=O)NCc1cccc(N2CCCCC2=O)c1 (stereo not given) | -5.78

Row | SMILES | Percent Effect [%]
73 | CN(Cc1nc(-c2cccnc2)no1)C(=O)c1c2c(nn1C)CCCC2 | -6.1
74 | Cc1cnn(CC(=O)N2CCCN(c3ncccc3C#N)CC2)c1 | 99.25
75 | Cc1csc(N2CCN(C(=O)CCc3nccs3)CC2)n1 | 0.8841
76 | COc1ccc(C(=O)N2C[C@@H](CN3CCOCC3)[C@@H](CO)C2)c(C)c1 | -1.833
77 | COc1c(CNCc2ccc(S(C)(=O)=O)cc2)c(C)nn1C | 139.8
78 | COc1cc(OC)cc(N2CCC(NC(=O)c3ccc[nH]3)CC2)c1 | -4.011
79 | Cc1nn(C)c(C)c1C1CCCN1CC(=O)Nc1ccncc1 (stereo not given) | 1.396
80 | CC(C)c1noc(CCCC(=O)N2CCN(C)CC2c2ccccc2)n1 (stereo not given) | 5.23
81 | CCSCCNc1cc(C)nc2c(C)c(C)nn12 | 76.05
82 | O=C(O)C(F)(F)F.O=C(c1ccsc1)N1CCO[C@@H]2CN(Cc3ccco3)CC[C@@H]2C1 | 99.14
83 | Cc1ccc(N2CCN(C(=O)COc3ccccc3)CC2)nn1 | -10.88
84 | O=C(Cc1ccc2c(c1)OCO2)N1CCCN(c2ccccc2)CC1 | 5.064
85 | CSc1sc(NC(=O)C2CCCN(C(N)=O)C2)nc1C (stereo not given) | -0.4613
86 | CCOC(=O)N1CCN(C(=O)C(C)n2ccnc2C(C)C)CC1 (stereo not given) | -18.05
87 | CC(C)Cc1noc(CNc2cc3c(cc2Cl)OCCCO3)n1 | 11.73
88 | O=C(c1ccsc1)N1CCN(CC(O)c2cccc(F)c2)CC1 (stereo not given) | 8.058
89 | Cc1ccc(C(=O)N2CCC3(CC2)CC(c2ccccc2)C(=O)N3)cn1.O=C(O)C(F)(F)F (stereo not given) | -11.02
90 | O=C1CC[C@H]2CN(Cc3cccc(F)c3)CC[C@H]2N1CCc1c[nH]cn1 | -2.492
91 | O=C1CC(c2ncc(-c3ccc4c(c3)OCCO4)[nH]2)CN1C1CC1 (stereo not given) | -4.884
92 | O=C1NCCN(C(=O)CN2CCOC2=O)C1c1cccc(F)c1 (stereo not given) | 1.4
93 | CS(=O)(=O)NCc1cc(-c2cc(F)cc(F)c2)nc(N2CCOCC2)n1 | 112.2
94 | c1coc(-c2[nH]c3ncccc3c2CN2CCCOCC2)c1 | 122.9
95 | COC(=O)c1ccc(F)c(S(=O)(=O)Nc2ccc(C(N)=O)cc2)c1 | 8.532
